Among all 5,500 compounds or so, about 2,000 (36%) were called active. Another 18% or so got no clear call; they are omitted. Rule as the data show it: active = normalized growth mostly below about 0.91 (no sharp cut-off); inconclusive = no clear call, values can overlap the other calls; inactive = mostly above about 0.92. This is one part of the list.
Test: chemical genetic growth profiling, strain panel (AID 1159580);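 also: tested at 20 µM; growth read once vehicle control cultures reached saturation at 30 °C; 1 = growth at the plate median or of vehicle wells; lower values mean less growth of the strain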
Details: growth OD

Measured: normalized growth

CC(=O)Oc1cc(OC(C)=O)c2c(=O)c(-c3ccccc3)coc2c1
inactive: S. cerevisiae deletion strains, locus YAL013W, strain DEP1, stronger effect = lower value 0.995 | S. cerevisiae deletion strains, locus YBR021W, strain FUR4, stronger effect = lower value 0.978 | S. cerevisiae deletion strains, locus YBR229C, strain ROT2, stronger effect = lower value 1 | S. cerevisiae deletion strains, locus YCL029C, strain bik1, stronger effect = lower value 1 | S. cerevisiae deletion strains, locus YDL035C, strain GPR1, stronger effect = lower value 0.997 | S. cerevisiae deletion strains, locus YDL074C, strain BRE1, stronger effect = lower value 0.989 | S. cerevisiae deletion strains, locus YDL101C, strain DUN1, stronger effect = lower value 1.01 | S. cerevisiae deletion strains, locus YDL134C, strain PPH21, stronger effect = lower value 1.01 | S. cerevisiae deletion strains, locus YDL185W, strain tfp1, stronger effect = lower value 0.998 | S. cerevisiae deletion strains, locus YDL192W, strain arf1, stronger effect = lower value 0.993 | S. cerevisiae deletion strains, locus YDR101C, strain arx1, stronger effect = lower value 0.982 | S. cerevisiae deletion strains, locus YDR150W, strain NUM1, stronger effect = lower value 1.02 | S. cerevisiae deletion strains, locus YDR162C, strain NBP2, stronger effect = lower value 1.01 | S. cerevisiae deletion strains, locus YDR318W, strain mcm21, stronger effect = lower value 0.982 | S. cerevisiae deletion strains, locus YDR388W, stronger effect = lower value 1 | S. cerevisiae deletion strains, locus YDR502C, strain sam2, stronger effect = lower value 0.978 | S. cerevisiae deletion strains, locus YEL061C, strain CIN8, stronger effect = lower value 1.01 | S. cerevisiae deletion strains, locus YER110C, stronger effect = lower value 0.992 | S. cerevisiae deletion strains, locus YER155C, strain BEM2, stronger effect = lower value 1.01 | S. cerevisiae deletion strains, locus YER167W, strain BCK2, stronger effect = lower value 1.02 | S. cerevisiae deletion strains, locus YGL078C, strain dbp3, stronger effect = lower value 0.991 | S. cerevisiae deletion strains, locus YGL086W, strain mad1, stronger effect = lower value 1 | S. cerevisiae deletion strains, locus YGL248W, strain PDE1, stronger effect = lower value 1.01 | S. cerevisiae deletion strains, locus YGR078C, strain PAC10, stronger effect = lower value 1 | S. cerevisiae deletion strains, locus YGR135W, strain pre9, stronger effect = lower value 0.985 | S. cerevisiae deletion strains, locus YGR229C, strain SMI1, stronger effect = lower value 1.02 | S. cerevisiae deletion strains, locus YGR252W, strain gcn5, stronger effect = lower value 0.888 | S. cerevisiae deletion strains, locus YHR030C, strain SLT2, stronger effect = lower value 1.01 | S. cerevisiae deletion strains, locus YHR079C, strain IRE1 (second series), stronger effect = lower value 0.98 | S. cerevisiae deletion strains, locus YHR094C, strain hxt1, stronger effect = lower value 0.988 | S. cerevisiae deletion strains, locus YHR129C, strain ARP1, stronger effect = lower value 1 | S. cerevisiae deletion strains, locus YHR200W, strain rpn10, stronger effect = lower value 1 | S. cerevisiae deletion strains, locus YIL066C, strain RNR3, stronger effect = lower value 1.02 | S. cerevisiae deletion strains, locus YIL073C, strain SPO22, stronger effect = lower value 1 | S. cerevisiae deletion strains, locus YIL125W, strain kgd1, stronger effect = lower value 0.992 | S. cerevisiae deletion strains, locus YIR030C, strain dcg1, stronger effect = lower value 1 | S. cerevisiae deletion strains, locus YJL095W, strain BCK1, stronger effect = lower value 1.01 | S. cerevisiae deletion strains, locus YJL134W, strain LCB3, stronger effect = lower value 1.01 | S. cerevisiae deletion strains, locus YJL168C, strain set2, stronger effect = lower value 1 | S. cerevisiae deletion strains, locus YJL187C, strain SWE1 (second series), stronger effect = lower value 1 | S. cerevisiae deletion strains, locus YJR043C, strain POL32, stronger effect = lower value 0.987 | S. cerevisiae deletion strains, locus YJR075W, strain HOC1, stronger effect = lower value 1.02 | S. cerevisiae deletion strains, locus YKL009W, strain mrt4, stronger effect = lower value 1.02 | S. cerevisiae deletion strains, locus YKL068W, stronger effect = lower value 0.993 | S. cerevisiae deletion strains, locus YKL085W, strain MDH1 (second series), stronger effect = lower value 0.982 | S. cerevisiae deletion strains, locus YKL085W, strain MDH1, stronger effect = lower value 0.982 | S. cerevisiae deletion strains, locus YKL190W, strain CNB1, stronger effect = lower value 1.03 | S. cerevisiae deletion strains, locus YKR001C, strain vps1, stronger effect = lower value 0.944 | S. cerevisiae deletion strains, locus YLR039C, strain RIC1, stronger effect = lower value 0.901 | S. cerevisiae deletion strains, locus YLR058C, strain SHM2, stronger effect = lower value 1.01 | S. cerevisiae deletion strains, locus YLR102C, strain apc9, stronger effect = lower value 1 | S. cerevisiae deletion strains, locus YLR262C, strain YPT6, stronger effect = lower value 0.913 | S. cerevisiae deletion strains, locus YLR268W, strain sec22, stronger effect = lower value 0.983 | S. cerevisiae deletion strains, locus YLR330W, strain CHS5, stronger effect = lower value 1.01 | S. cerevisiae deletion strains, locus YLR342W, strain FKS1 (second series), stronger effect = lower value 0.966 | S. cerevisiae deletion strains, locus YLR371W, strain rom2, stronger effect = lower value 1 | S. cerevisiae deletion strains, locus YLR418C, strain cdc73, stronger effect = lower value 0.891 | S. cerevisiae deletion strains, locus YML016C, strain PPZ1, stronger effect = lower value 1.02 | S. cerevisiae deletion strains, locus YML032C, strain rad52, stronger effect = lower value 1 | S. cerevisiae deletion strains, locus YML124C, strain tub3, stronger effect = lower value 0.995 | S. cerevisiae deletion strains, locus YMR078C, strain ctf18, stronger effect = lower value 1 | S. cerevisiae deletion strains, locus YMR223W, strain ubp8, stronger effect = lower value 0.992 | S. cerevisiae deletion strains, locus YMR263W, strain SAP30, stronger effect = lower value 1 | S. cerevisiae deletion strains, locus YMR307W, strain GAS1, stronger effect = lower value 0.858 | S. cerevisiae deletion strains, locus YNL067W, strain RPL9B, stronger effect = lower value 1 | S. cerevisiae deletion strains, locus YNL128W, strain TEP1, stronger effect = lower value 1.03 | S. cerevisiae deletion strains, locus YNL153C, strain GIM3, stronger effect = lower value 1.02 | S. cerevisiae deletion strains, locus YNL233W, strain BNI4, stronger effect = lower value 1.02 | S. cerevisiae deletion strains, locus YNL250W, strain rad50, stronger effect = lower value 0.974 | S. cerevisiae deletion strains, locus YNL271C, strain bni1, stronger effect = lower value 0.991 | S. cerevisiae deletion strains, locus YNL298W, strain CLA4, stronger effect = lower value 0.999 | S. cerevisiae deletion strains, locus YNL307C, strain MCK1, stronger effect = lower value 0.932 | S. cerevisiae deletion strains, locus YNL322C, strain KRE1, stronger effect = lower value 1.01 | S. cerevisiae deletion strains, locus YNR052C, strain pop2, stronger effect = lower value 0.989 | S. cerevisiae deletion strains, locus YOL006C, strain TOP1, stronger effect = lower value 0.991 | S. cerevisiae deletion strains, locus YOL012C, strain htz1 0.735 | S. cerevisiae deletion strains, locus YOL147C, strain pex11, stronger effect = lower value 0.994 | S. cerevisiae deletion strains, locus YOR061W, strain CKA2, stronger effect = lower value 1.02 | S. cerevisiae deletion strains, locus YOR069W, strain VPS5, stronger effect = lower value 1.01 | S. cerevisiae deletion strains, locus YOR136W, strain idh2, stronger effect = lower value 0.997 | S. cerevisiae deletion strains, locus YOR144C, strain elg1, stronger effect = lower value 1 | S. cerevisiae deletion strains, locus YOR184W, strain ser1, stronger effect = lower value 0.986 | S. cerevisiae deletion strains, locus YOR316C, strain cot1, stronger effect = lower value 1 | S. cerevisiae deletion strains, locus YPL055C, strain LGE1, stronger effect = lower value 0.991 | S. cerevisiae deletion strains, locus YPL241C, strain CIN2, stronger effect = lower value 1.01 | S. cerevisiae deletion strains, locus YPR119W, strain clb2, stronger effect = lower value 0.999 | S. cerevisiae deletion strains, locus YPR141C, strain kar3, stronger effect = lower value 0.979 | S. cerevisiae deletion strains, locus YPR163C, strain tif3, stronger effect = lower value 0.994 | S. cerevisiae deletion strains, locus YPR167C, strain met16, stronger effect = lower value 0.996 | S. cerevisiae deletion strains, strain wtn01, stronger effect = lower value 0.984 | S. cerevisiae strains, strain wild type, stronger effect = lower value 1.01

Source: PubChem BioAssay AID1159580 (chemical genetic matrix, 2015)
